Inconclusive results are not listed. A call without a number means that no potency is given here. Values without a mark were called inactive. Activity calls are given as the source filed them. Calls follow the shape of the dose curve; as a rule, active = well fitted curve in the direction sought with a large enough effect; inconclusive = small, poorly fitted or top-dose-only effect, or another doubt; inactive = no such curve, though single readings can be large; an effect the other way counts as inactive or inconclusive.
Key:
[1] = Quantitative High-Throughput drug screen in 47 multiple myeloma cell lines against the NCATS MIPE library collection: MOLP8_DSMZ cell viability assay (AID 1918977); also: nearly all actives have a fitted effect of over 45% in size; also: potency is read from the fitted curve at half-maximal effect
Summary of the method: (§1)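 Inhibition of viability over 48 h was scored by ATP content (CellTiter-Glo) in 500-cell wells. Zero and full viability were defined by media-only and DMSO-only wells.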

[2] = Quantitative High-Throughput drug screen in 47 multiple myeloma cell lines against the NCATS MIPE library collection: NCIH929_DSMZ cell viability assay (AID 1918978); also: nearly all actives have a fitted effect of over 35% in size; also: potency is read from the fitted curve at half-maximal effect
Summary of the method: as §1

[3] = Quantitative High-Throughput drug screen in 47 multiple myeloma cell lines against the NCATS MIPE library collection: MM1R_ATCC cell viability assay (AID 1918981); also: nearly all actives have a fitted effect of over 35% in size; also: potency is read from the fitted curve at half-maximal effect
Summary of the method: as §1

[4] = Quantitative High-Throughput drug screen in 47 multiple myeloma cell lines against the NCATS MIPE library collection: LP1_DSMZ cell viability assay (AID 1918982); also: nearly all actives have a fitted effect of over 35% in size; also: potency is read from the fitted curve at half-maximal effect
Summary of the method: as §1

[5] = Quantitative High-Throughput drug screen in 47 multiple myeloma cell lines against the NCATS MIPE library collection: KMS28PE_JCRB cell viability assay (AID 1918983); also: nearly all actives have a fitted effect of over 35% in size; also: potency is read from the fitted curve at half-maximal effect
Summary of the method: as §1

[6] = Quantitative High-Throughput drug screen in 47 multiple myeloma cell lines against the NCATS MIPE library collection: KMS34_JCRB cell viability assay (AID 1918985); also: nearly all actives have a fitted effect of over 40% in size; also: potency is read from the fitted curve at half-maximal effect
Summary of the method: as §1

[7] = Quantitative High-Throughput drug screen in 47 multiple myeloma cell lines against the NCATS MIPE library collection: OCIMY5_PLB cell viability assay (AID 1918988); also: nearly all actives have a fitted effect of over 65% in size; also: potency is read from the fitted curve at half-maximal effect
Summary of the method: as §1

[8] = Quantitative High-Throughput drug screen in 47 multiple myeloma cell lines against the NCATS MIPE library collection: OPM1_PLB cell viability assay (AID 1918989); also: nearly all actives have a fitted effect of over 40% in size; also: potency is read from the fitted curve at half-maximal effect
Summary of the method: as §1

[9] = Quantitative High-Throughput drug screen in 47 multiple myeloma cell lines against the NCATS MIPE library collection: SKMM1_PLB cell viability assay (AID 1919863); conditions: SKMM1 myeloma viability, CellTiter-Glo ATP, 48 h; viability: active compounds read low; also: nearly all actives have a fitted effect of over 35% in size; also: potency is read from the fitted curve at half-maximal effect; as to viability: series mostly up to about 46 µM
Summary of the method: as §1

[10] = Quantitative High-Throughput drug screen in 47 multiple myeloma cell lines against the NCATS MIPE library collection: XG6_PLB cell viability assay (AID 1919865); also: nearly all actives have a fitted effect of over 40% in size; also: potency is read from the fitted curve at half-maximal effect
Summary of the method: as §1

[11] = Quantitative High-Throughput drug screen in 47 multiple myeloma cell lines against the NCATS MIPE library collection: KMS20_JCRB cell viability assay (AID 1918973); also: nearly all actives have a fitted effect of over 45% in size; also: potency is read from the fitted curve at half-maximal effect
Summary of the method: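 We plated 500 myeloma cells per well, pinned in MIPE 4.0 compounds, and incubated for 48 hours at 37C. ATP was then quantified with CellTiter-Glo, with DMSO and media-only wells defining 100% and 0%.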

[12] = Quantitative High-Throughput drug screen in 47 multiple myeloma cell lines against the NCATS MIPE library collection: OCIMY1_PLB cell viability assay (AID 1918979)
Summary of the method: as §1

[13] = Quantitative High-Throughput drug screen in 47 multiple myeloma cell lines against the NCATS MIPE library collection: MM1S_ATCC cell viability assay (AID 1918980); also: nearly all actives have a fitted effect of over 45% in size; also: potency is read from the fitted curve at half-maximal effect
Summary of the method: as §1

[14] = Quantitative High-Throughput drug screen in 47 multiple myeloma cell lines against the NCATS MIPE library collection: L363_DSMZ cell viability assay (AID 1918984); also: nearly all actives have a fitted effect of over 40% in size
Summary of the method: as §1

[15] = Quantitative High-Throughput drug screen in 47 multiple myeloma cell lines against the NCATS MIPE library collection: U266_ATCC cell viability assay (AID 1919864); also: nearly all actives have a fitted effect of over 35% in size; also: potency is read from the fitted curve at half-maximal effect
Summary of the method: as §1

[16] = Quantitative High-Throughput drug screen in 47 multiple myeloma cell lines against the NCATS MIPE library collection: OCIMY7_PLB cell viability assay (AID 1918987); also: nearly all actives have a fitted effect of over 65% in size; also: potency is read from the fitted curve at half-maximal effect
Summary of the method: as §1

[17] = Quantitative High-Throughput drug screen in 47 multiple myeloma cell lines against the NCATS MIPE library collection: KMS26_JCRB cell viability assay (AID 1918975); also: nearly all actives have a fitted effect of over 45% in size
Summary of the method: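 Myeloma cell lines, 500 cells per well, exposed to MIPE 4.0 library compounds for 48 h at 37C, 5% CO2. Viability from ATP by CellTiter-Glo luminescence; normalised to DMSO (100%) and media-only (0%) wells.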

CN1CCC(=C2c3ccccc3CCc3sccc32)CC1
Potency [1]: inactive | Potency [2]: inactive | Potency [3]: inactive | Potency [4]: inactive | Potency [5]: inactive | Potency [6]: inactive | Potency [7]: inactive | Potency [8]: 18.7 µM (active) | viability [9]: 99.6% | Potency [10]: inactive

CC1=C(C)C(=O)C(C(CCCCCC(=O)O)c2ccccc2)=C(C)C1=O (stereo not given)
Potency [11]: inactive | Potency [2]: inactive | Potency [5]: inactive | Potency [8]: 14.8 µM (active) | viability [9]: 86.2% | Potency [10]: inactive

O=C(O)c1cccnc1Nc1cccc(C(F)(F)F)c1
Potency [11]: inactive | Potency [2]: inactive | Potency [12]: inactive | Potency [13]: inactive | Potency [3]: inactive | Potency [4]: inactive | Potency [5]: inactive | Potency [14]: inactive | Potency [6]: inactive | Potency [8]: inactive | viability [9]: 127%

COc1cc2c(N3CCN(C(=O)Nc4ccc(OC(C)C)cc4)CC3)ncnc2cc1OCCCN1CCCCC1
Potency [11]: 5.26 µM (active) | Potency [2]: 11.8 µM (active) | Potency [13]: 26.4 µM (active) | Potency [14]: inactive | Potency [8]: 9.35 µM (active) | Potency [15]: 23.5 µM (active) | Potency [10]: 18.7 µM (active)

C[C@@H](N)C1CCC(C(=O)Nc2ccncc2)CC1 (stereo not given in full)
Potency [11]: inactive | Potency [1]: inactive | Potency [13]: inactive | Potency [3]: inactive | Potency [4]: inactive | Potency [6]: inactive | Potency [7]: 11.8 µM (active) | viability [9]: 141% | Potency [10]: 5.9 µM (active)

O=C(O)c1cc(=O)c2c(OCC(O)COc3cccc4oc(C(=O)O)cc(=O)c34)cccc2o1
Potency [2]: inactive | Potency [3]: inactive | Potency [4]: inactive | Potency [5]: inactive | Potency [16]: inactive | viability [9]: 125%

O=C1c2c(O)cc(O)cc2OC(c2ccc(O)c(O)c2)C1O (stereo not given)
Potency [17]: inactive | Potency [1]: inactive | Potency [2]: inactive | Potency [12]: inactive | Potency [4]: inactive | Potency [7]: inactive | Potency [8]: inactive

COC(=O)C1=C(C)NC(C)=C(C(=O)OCCCN2CCC(c3ccccc3)(c3ccccc3)CC2)C1c1cccc([N+](=O)[O-])c1 (stereo not given)
Potency [11]: inactive | Potency [1]: inactive | Potency [2]: inactive | Potency [12]: inactive | Potency [3]: 20.9 µM (active) | Potency [4]: inactive | Potency [5]: inactive | Potency [6]: 3.32 µM (active) | viability [9]: 122% | Potency [10]: inactive

Cc1ccc(NC(=O)c2ccc(CN3CCN(C)CC3)cc2)cc1Nc1nccc(-c2cccnc2)n1
Potency [1]: inactive | Potency [12]: inactive | Potency [3]: inactive | Potency [5]: inactive | Potency [8]: 23.5 µM (active) | Potency [10]: 33.2 µM (active)

C=CCc1cc(OC)c(O)c(C(=O)NCCO)c1
Potency [17]: inactive | Potency [2]: inactive | Potency [12]: inactive | Potency [13]: inactive | Potency [3]: inactive | Potency [4]: inactive | Potency [5]: inactive | Potency [6]: inactive | Potency [7]: inactive

Cc1nccn1CC1CCc2c(c3ccccc3n2C)C1=O (stereo not given)
Potency [2]: 26.4 µM (active) | Potency [13]: 26.4 µM (active) | Potency [3]: inactive | Potency [5]: 20.9 µM (active) | Potency [8]: 18.7 µM (active) | viability [9]: 99.5% | Potency [15]: 23.5 µM (active)

Cc1nc(-c2ccc(OCC(C)C)c(C#N)c2)sc1C(=O)O
Potency [11]: inactive | Potency [1]: 2.96 µM (active) | Potency [2]: inactive | Potency [12]: inactive | Potency [13]: inactive | Potency [5]: inactive | Potency [6]: inactive | Potency [8]: inactive | viability [9]: 114% | Potency [15]: inactive

CCN(CC)CCOc1ccc(Cc2ccccc2)cc1
Potency [11]: inactive | Potency [2]: inactive | Potency [12]: inactive | Potency [13]: 23.5 µM (active) | Potency [4]: 14.8 µM (active) | Potency [5]: 20.9 µM (active) | Potency [16]: inactive | Potency [7]: 11.8 µM (active) | Potency [15]: 20.9 µM (active)

O=C1c2ccccc2-c2n[nH]c3cccc1c23
Potency [12]: inactive | Potency [13]: 14.8 µM (active) | Potency [4]: inactive | Potency [5]: inactive | Potency [8]: inactive | Potency [15]: inactive

CCCCC(CC)COC(=O)C(C#N)=C(c1ccccc1)c1ccccc1 (stereo not given)
Potency [11]: inactive | Potency [17]: inactive | Potency [1]: inactive | Potency [2]: inactive | Potency [12]: inactive | Potency [3]: inactive | Potency [5]: inactive | Potency [6]: inactive | Potency [16]: inactive | Potency [8]: inactive | viability [9]: 130%

CC1(C)NC(=O)N(c2ccc([N+](=O)[O-])c(C(F)(F)F)c2)C1=O
Potency [1]: inactive | Potency [2]: inactive | Potency [12]: inactive | Potency [4]: 18.7 µM (active) | Potency [5]: 16.6 µM (active) | Potency [7]: 8.33 µM (active) | Potency [8]: inactive | Potency [15]: inactive | Potency [10]: inactive

Nc1ncn([C@H]2C[C@H](O)[C@@H](CO)O2)c(=O)n1
Potency [11]: 0.132 µM (active) | Potency [17]: inactive | Potency [1]: inactive | Potency [12]: inactive | Potency [13]: 0.418 µM (active) | Potency [3]: inactive | Potency [4]: inactive | Potency [5]: inactive | Potency [14]: inactive | Potency [16]: 0.187 µM (active) | Potency [8]: 8.33 µM (active) | Potency [9]: 5.9 µM (active)

— PubChem BioAssay (NCATS)
